Assay outcomes (PubChem)
Shown are actives, neighbours in structure and some others; about 2.4% of the full set was active somewhere.
D2 ag-1 = human D2 receptor agonism in beta-arrestin assay; P14416; DiscoveRx PathHunter D2 beta-arrestin, luminescence, 90 min; 100% = 57 uM dopamine signal; activation, % (concentration not given with the values); 360,000 compounds, 0.084% hits; AID 624465; in the data active = activation above about 40%; inconclusive = between about 15% and that limit
Target sequence (P14416 whole entry, looked up): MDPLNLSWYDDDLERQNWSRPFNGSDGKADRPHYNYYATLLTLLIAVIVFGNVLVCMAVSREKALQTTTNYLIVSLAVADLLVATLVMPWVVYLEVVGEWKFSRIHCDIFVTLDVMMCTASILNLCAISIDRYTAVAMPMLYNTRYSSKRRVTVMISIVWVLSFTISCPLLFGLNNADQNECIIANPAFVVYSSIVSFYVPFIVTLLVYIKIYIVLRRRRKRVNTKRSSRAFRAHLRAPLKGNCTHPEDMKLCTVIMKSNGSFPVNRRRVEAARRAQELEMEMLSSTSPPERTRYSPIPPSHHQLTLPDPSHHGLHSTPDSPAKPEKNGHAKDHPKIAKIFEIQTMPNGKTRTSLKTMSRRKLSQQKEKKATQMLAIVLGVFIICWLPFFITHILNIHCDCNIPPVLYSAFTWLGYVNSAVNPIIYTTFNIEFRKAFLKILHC
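Agonist mode: compounds alone added to overnight-plated D2 PathHunter cells for 90 min at 37 C, with 57 uM final dopamine (EC100) defining full response. Beta-arrestin recruitment detected by chemiluminescent reagent, read after 1 h at ambient temperature.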
D2 ag-2 = D2 dopamine receptor (human) agonism; AID 485358; HEK293 T-REx D2 cells, calcium flux agonist mode; 340,000 compounds, 0.53% hits; P14416; activation, % at 2 µM;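 active = activation over 3 SD above normal in the single-dose calcium agonist read, cut at about 30% in these data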; also: 0% is about no effect
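Agonism is scored from calcium flux in a force-coupled, inducible HEK293 cell line expressing D2, read kinetically for 180 s after compound addition against dopamine controls.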
D2 PAM-1 = human D2 receptor positive allosteric modulation | AID 624464 | potentiation, % (test concentration not listed) | DiscoveRx D2 beta-arrestin cells, luminescence, 90 min; 100% = 57 uM dopamine signal | 360,000 compounds, 0.23% hits; in the data active = potentiation above about 50%; inconclusive = mostly about 30% to 49%
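D2 cells co-treated with compound plus 50 nM dopamine (EC20) for 90 min at 37 deg C to detect potentiation. Beta-arrestin recruitment was read as enzyme-fragment luminescence after 1 h at ambient temperature. Full response was set by 57 uM dopamine.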
D2 antag = D2 dopamine receptor (human) antagonism. 340,000 compounds, 2% hits. inhibition, % at 10 µM. P14416. HEK293 TREx D2 cells, calcium flux, dopamine EC80; in the data active = inhibition above about 30%; inactive = below that, where a call was filed; also: 0% is about no effect
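Calcium mobilization kinetics were recorded at 1 s intervals in tetracycline-induced HEK293 T-REx D2 cells, first for 180 s after compound addition and then 180 s after EC80 dopamine.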
D2 PAM-2 = positively modulates the human D2 dopamine receptor allosterically; 340,000 compounds, 0.34% hits; potentiation, % at 10 µM; P14416; AID 485347; HEK293 T-REx D2, calcium flux, EC20 dopamine potentiation;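 active = potentiation over 3 SD above the plate norm, cut at about 30% in these data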; also: 0% is about no effect
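Tetracycline-induced Hek293 Trex D2 cells, force-coupled to calcium, loaded with no-wash calcium dye. Compound added with 180 s kinetic read for agonism, then EC20 dopamine and a further 180 s read for potentiation.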
* = called active by the depositor; ? = inconclusive; nt = no result given.

SMILES	D2 ag-1	D2 ag-2	D2 PAM-1	D2 antag	D2 PAM-2
COc1ccc(N2CCN(C(c3ccccc3)c3sc4nc(-c5ccco5)nn4c3O)CC2)cc1 (configuration not stated)	nt	-2.9	nt	nt	nt
Cc1cc(C)c(NC(=O)Cn2c(=O)oc3cc(S(=O)(=O)N4CCCCCC4)ccc32)c(C)c1	nt	0.2	nt	nt	-4.3
O=C(COC(=O)CCN1C(=O)C2CC=CCC2C1=O)NCCc1ccc(F)cc1 (configuration not stated)	-3.1	0.3	-5.2	37.1*	-11.5
Cc1ccccc1OCC(O)Cn1c(=N)n(CCN2CCOCC2)c2ccccc21 (configuration not stated)	-2.5	-2.0	-12.2	-14.0	40.1*
CCOC(=O)c1cc(C)n(CC2CCC(C(=O)Nc3ccc(C(C)=O)cc3)CC2)c1C (configuration not stated)	nt	-0.1	nt	nt	4.4
COc1cc2oc(=O)c(Br)c(C)c2c(OC)c1OC	-1.2	-1.3	-2.2	39.1*	-1.2
CCOC(=O)c1cc(-c2ccccc2)n(CCC(=O)NCCc2ccc(C)cc2)c1C	nt	0.9	nt	nt	2.5
COc1ccc(C(=O)NNC(=S)NC(=O)C(C)(C)C)cc1	-1.1	92.4*	-10.9	61.9*	-25.9
COc1ccc(Cl)cc1NC(=O)NCCN1CCCCC1	-2.3	-0.3	-8.5	58.2*	-27.1
COc1ccc2c(c1)-c1nc(NC(=O)c3ccco3)sc1CC2	3.0	-1.1	0.7	4.9	1.9
Cc1ccc(-c2csc(N/N=C/c3ccco3)n2)c(C)c1	11.9	0.5	55.9*	0.5	1.8
O=C(CCCC(=O)OCC(=O)c1ccc(Cl)cc1Cl)Nc1cc(C(F)(F)F)ccc1Cl	-10.8	0.7	-40.3	19.4	-10.9
CC1CC(C)CN(C(=O)COC(=O)c2ccc([N+](=O)[O-])o2)C1 (configuration not stated)	4.6	0.5	12.2	31.3*	-1.6
O=C(NC1CCN(Cc2ccccc2)CC1)c1ccc(Cl)cc1Cl	0.6	0.5	-86.0	61.4*	-19.8
O=C(NC1CCN(Cc2ccccc2)CC1)c1ccc(S(=O)(=O)NCc2ccco2)cc1	-2.9	0.5	-32.2	35.6*	-15.0
CS(=O)(=O)NCCNC(=O)c1cc(OCC(F)(F)F)ccc1OCC(F)(F)F	-3.5	0.3	-0.8	30.8*	-3.3
COc1ccccc1-c1nc2c(c(SCc3cc(C)ccc3C)n1)Cc1c(CO)cnc(C)c1O2	nt	-0.8	nt	nt	1.8
Cc1cc(C)c(NC(=O)c2cc3c(=O)n4ccccc4nc3n2C)c(C)c1	nt	0.7	nt	nt	6.2
Cc1ccc(CN=c2c([N+](=O)[O-])nn(-c3ccc4c(c3)OCCO4)n2O)cc1	?	-0.7	134.9*	2.7	-18.4
O=C(CN1C(=O)c2ccc([N+](=O)[O-])cc2C1=O)NCc1ccc(C(=O)O)cc1	8.9	1.5	51.3*	4.2	0.1
OCCN1CCN(C(=S)c2ccc(Br)cc2)CC1	-3.4	0.1	-11.2	54.7*	-7.1
N#Cc1ccccc1COC(=O)CCN=C1NS(=O)(=O)c2ccccc21	-3.5	nt	-5.2	nt	nt
Cn1c(=O)c2c(SCC(=O)NCC3CCCO3)nc(-c3cccc(F)c3)nc2n(C)c1=O (configuration not stated)	nt	0.5	nt	nt	-4.0
Cc1ccc(C(=O)Nc2onc3c2CCCC3)cc1	nt	-0.7	nt	nt	-7.3
Cc1cc2n(n1)SC(Nc1cccc3ccccc13)N2 (configuration not stated)	-1.5	0.5	11.0	-2.1	0.2
SMILES	D2 ag-1	D2 ag-2	D2 PAM-1	D2 antag	D2 PAM-2
C=C(C)c1cccc(C(C)(C)NC(=O)NC2CCN(Cc3ccccc3)CC2)c1	-5.8	0.3	-25.5	89.2*	-30.7
O=C(CCN1CCc2ccccc2C1)Nc1ccc2c(c1)OCO2	-1.6	0.3	-39.2	58.5*	-26.4
CCOC(=O)CCC(=O)Nc1nnc2n1CCS2	nt	-1.2	nt	nt	nt
CCN(CC)CCOC(=O)c1ccc(NC(=O)c2cc3c(=O)n(CC)c4ccccc4c3s2)cc1	nt	nt	nt	nt	15.9
Cc1ccc(-c2cc(C(=O)Nc3cc([N+](=O)[O-])ccc3C)no2)cc1F	nt	-1.3	nt	nt	1.5
Cc1ccc2[nH]c(=O)c3cc(C(=O)NCCCN4CCC(C)CC4)sc3c2c1	nt	-0.2	nt	nt	-4.5
COc1ccc(Cl)cc1NC(=O)c1c(C(=O)Nc2cccc(C)c2C)sc2nc(C)cc(=O)n12	nt	-0.5	nt	nt	11.1
O=C(CCCN1CC=C(n2c(=O)[nH]c3ccccc32)CC1)c1ccc(F)cc1	-3.2	0.8	-33.4	81.3*	-22.8
COc1ccc(NC(=O)CSc2nc(-c3ccc(OC)cc3)[nH]c2-c2ccc(OC)cc2)cc1	nt	-0.9	nt	nt	-7.0
CC(=O)Nc1ccc(S(=O)(=O)Nc2c(C)n(C)n(-c3ccccc3)c2=O)cc1	-2.1	-0.7	-8.5	-0.2	2.5
CCOC(=O)N1CCN(S(=O)(=O)CCNC(=O)c2ccc(F)cc2)CC1	-4.9	nt	-1.5	-8.5	5.5
Cc1cccc(OCC(=O)N(Cc2cccc(Cl)c2)Cc2ccco2)c1C	nt	nt	nt	nt	-2.6
CCCCC1=CC2=C(c3ccco3)C(=O)C(C)(OC(=O)c3ccc(OC)cc3)C(=O)C2=CN1Cc1ccc2c(c1)OCO2 (configuration not stated)	-0.1	-0.2	-16.1	33.2*	-0.3
Cc1ccc(-c2nc(CS(=O)CC(=O)NCCN3CCCC3)c(C)o2)cc1 (configuration not stated)	-5.0	-0.9	-3.8	-5.0	-7.2
CCOc1cccc2cc(-c3nc4sc5c(c4c(=O)[nH]3)CCC(C(C)(C)C)C5)c(=O)oc12 (configuration not stated)	nt	-0.8	nt	nt	10.5
O=[N+]([O-])c1cccc(OCCN2CCC(Cc3ccccc3)CC2)c1	-0.4	0.4	-25.9	67.4*	-20.3
CC1CC(C)CN(c2ccc(-n3cnnn3)cc2[N+](=O)[O-])C1 (configuration not stated)	-7.0	-0.1	2.1	-3.8	0.8
CCc1ccc(CNC(=O)Cc2c(C(=O)O)c(C)cn2C)cc1	nt	0.3	nt	nt	-10.5
COc1ccc(C(=O)C[n+]2cccc(C)c2C)cc1[N+](=O)[O-]	-4.6	0.4	-3.9	58.6*	-34.7
CN(CC(=O)Nc1ccc(C#N)cc1)Cc1ccc(Cl)c(Cl)c1	-0.8	-0.4	-7.3	-18.2	-6.8
COc1ccc(NC(=O)CSc2ncnc3sc(C)cc23)cc1	-0.3	-0.6	-1.6	31.7*	-5.2
COc1ccc(NC(=O)/C(C#N)=C\c2ccc(N3CCOCC3)o2)cc1	-3.9	42.5*	-11.8	13.3	-9.3
COc1cccc(C(=O)NCCCNC(=O)c2cccnc2)c1	-4.0	-1.3	-0.8	38.9*	-24.6
CC(C)n1c2ccccc2c2nc3ccccc3nc21	-5.9	-0.7	-18.9	-10.2	39.6*
